Assay outcomes as filed in PubChem.
Sampled rows, rich in hits. Any-hit rate of the full collection: about 12%.
Sfp inh: blocks B. subtilis Sfp PPTase activity; Q9F4F7; Biochemical Sfp PPTase activity, qHTS; Potency, µM, hits mostly inhibitors; hit rate 3.5% among 310,000; AID 1490;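 also: the enzyme is Sfp with the accession as filed and its product quenches rhodamine fluorescence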
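Reaction rates are the 30-min fluorescence difference (ex 525, em 598 nm) in wells containing 15 nM Sfp, 5 uM rhodamine-CoA and 12.5 uM BHQ-2-YbbR at pH 7.6 with 10 mM MgCl2.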
HP1b binding inh: HP1-beta chromodomain-methylated histone interaction inhibition. Potency, µM (top dose mostly 114 µM), actives largely listed as inhibitors. hit rate 0.56% among 390,000. AlphaScreen HP1-beta / biotin-H3K9me3 peptide binding; also: nearly all actives have a fitted effect of over 70% in size
Target sequence (P83916 whole entry, looked up): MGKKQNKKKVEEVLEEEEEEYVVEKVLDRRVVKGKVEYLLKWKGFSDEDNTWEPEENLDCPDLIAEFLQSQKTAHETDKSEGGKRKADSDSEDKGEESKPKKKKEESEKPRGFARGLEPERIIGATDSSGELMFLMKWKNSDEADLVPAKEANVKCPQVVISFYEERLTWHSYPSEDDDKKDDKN
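HP1-beta protein (50 nM final) preincubated 30 min at room temperature with biotinylated H3(1-18)K9me3 peptide (50 nM) in PBS pH 7.4, 0.01% Tween-20, then compound added for 30 min. AlphaScreen streptavidin donor/nickel chelate acceptor beads (10 ug/mL final), 30 min dark, luminescence read.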
BAZ2B block: blocks human BAZ2B. AlphaScreen BAZ2B-H3K14Ac peptide displacement. hit rate 4.4% among 360,000. Potency, µM (doses to about 114 µM), most hits filed as inhibitors; also: nearly all actives have a fitted effect of over 60% in size
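In this displacement format the biotinylated H3(5-23) peptide acetylated at Lys14 serves as ligand at 50 nM, with BAZ2B at 50 nM in PBS pH 7.4 containing 0.01% Tween-20. Donor and acceptor beads are 10 ug/mL final.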
L3MBTL1 inh: L3MBTL1 (human) inhibition; Q9Y468; AlphaScreen L3MBTL1–H3K9me1 peptide binding; Potency, µM (titrated, usually from 57.1 µM), most hits filed as inhibitors; hit rate 0.66% among 230,000; AID 485360; also: nearly all actives have a fitted effect of over 60% in size
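L3MBTL1 (50 nM) pre-complexed 30 min with biotinylated H3(1-15)K9me1 peptide (75 nM), then compounds added for 30 min at room temperature; AlphaScreen streptavidin donor/nickel chelate acceptor beads (10 ug/mL final) read after 30 min dark incubation.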
JMJD2A Tudor inh: blocks the human JMJD2A Tudor domain; O75164; AlphaScreen JMJD2A-Tudor / H3K4me3 peptide binding; Potency, µM (highest dose often 114 µM), actives largely listed as inhibitors; hit rate 4.4% among 390,000; AID 504339; also: nearly all actives have a fitted effect of over 50% in size
G9a block: inhibitors of human histone lysine methyltransferase G9a. G9a H3K9 monomethylation, AlphaScreen, 2 h. hit rate 8.8% among 350,000. Q96KQ7. Potency, µM (highest dose often 102 µM), usual class: inhibitors; also: nearly all actives have a fitted effect of over 75% in size
Target sequence (Q96KQ7 913-1193 limits assumed): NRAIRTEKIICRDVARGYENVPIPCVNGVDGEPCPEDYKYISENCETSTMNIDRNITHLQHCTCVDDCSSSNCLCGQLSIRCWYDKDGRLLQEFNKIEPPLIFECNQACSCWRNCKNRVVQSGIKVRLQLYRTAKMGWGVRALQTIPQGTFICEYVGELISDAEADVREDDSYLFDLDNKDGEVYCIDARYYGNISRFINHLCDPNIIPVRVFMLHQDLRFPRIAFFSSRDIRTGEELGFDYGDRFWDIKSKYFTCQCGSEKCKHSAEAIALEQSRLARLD
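Chemiluminescent proximity detection of H3K9 monomethylation, read after 10 min bead incubation in the dark. Reaction: 20 nM G9a, 500 nM biotin-H3K9 peptide, 20 uM SAM cofactor, 2 h, room temperature, following 15 min enzyme-compound preincubation.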
Of the large screens only hits and unclear results are named; the others gave an inactive call. Calls follow the shape of the dose curve; as a rule, active = well fitted curve in the direction sought with a large enough effect; inconclusive = small, poorly fitted or top-dose-only effect, or another doubt; inactive = no such curve, though single readings can be large; an effect the other way counts as inactive or inconclusive.

COC(=O)c1[nH]c(C)c(/C(O)=C2\C(=O)C(=O)N(CCN(C)C)C2c2cc(OC)ccc2OC)c1C (configuration not stated)	JMJD2A Tudor inh inconclusive, G9a block 50.1µM
CCN(CC)S(=O)(=O)c1ccc(N2CCOCC2)c(NS(=O)(=O)c2cc(C(C)(C)C)ccc2C)c1	HP1b binding inh inconclusive, JMJD2A Tudor inh inconclusive, G9a block 10µM
Cc1ccc(S(=O)(=O)Nc2ccc(NC(=O)c3c(F)c(F)c(F)c(F)c3F)cc2)cc1	none (no result: L3MBTL1 inh)
C/C=C\C=C/C(=O)Nc1cccc(C2=NOC3(C2)C[C@@H](C(N)=O)N(C(=O)c2ccccc2)C3)c1 (some centres not stated)	Sfp inh 11µM, G9a block inconclusive (no result: HP1b binding inh, L3MBTL1 inh, JMJD2A Tudor inh)
COC(=O)c1sc2cccc(F)c2c1S(=O)(=O)N1CCN(c2cccc(C)c2)C(C)C1 (configuration not stated)	none (no result: Sfp inh, L3MBTL1 inh)
COc1ccc(N2CCN(C(=O)Nc3cn(CC(C)C)c(=O)c4ccccc34)CC2)cc1	JMJD2A Tudor inh inconclusive, G9a block inconclusive (no result: Sfp inh, L3MBTL1 inh)
COc1cc(NC(=O)c2cc3sccc3n2C)cc(OC)c1	Sfp inh 50µM, BAZ2B block inconclusive, G9a block inconclusive (no result: L3MBTL1 inh)
O=C(Nc1cccc(-c2nc3cccnc3s2)c1)C1c2ccccc2Oc2ccccc21	BAZ2B block 79.4µM, JMJD2A Tudor inh inconclusive, G9a block inconclusive
N#Cc1cccc(-c2cc(-n3ccnc3)ncn2)c1	none (no result: HP1b binding inh, BAZ2B block, L3MBTL1 inh, JMJD2A Tudor inh, G9a block)
CCOC(=O)c1c(C)[nH]c(C(=O)O)c1C	BAZ2B block inconclusive
O=C(CCCn1c(=O)c2ccccc2n(Cc2cccc(Cl)c2)c1=O)NCCc1ccc(Cl)cc1	none (no result: Sfp inh, L3MBTL1 inh)
Cc1cn2c(=O)cc(COC(=O)c3cccc(NC(=O)COc4ccccc4Cl)c3)nc2s1	none (no result: Sfp inh, L3MBTL1 inh)
O=Cc1ccc2noc(-c3ccc(Cl)cc3)c2c1	G9a block 22µM (no result: L3MBTL1 inh)
CCn1c(SCc2nc3scc(-c4ccccc4)c3c(=O)[nH]2)nnc1-c1ccc(Cl)cc1	none
O=C(CNc1ccc(F)cc1Cl)Nc1cccc(S(=O)(=O)N2CCCCC2)c1	none (no result: Sfp inh)
O=C(O)c1ccc(N/N=C/C(Br)=C/c2ccccc2)cc1	Sfp inh inconclusive, JMJD2A Tudor inh inconclusive, G9a block 50.1µM
COc1ccc(NC(=S)Nc2ccc3nc(C)c(C)nc3c2)cc1	G9a block 44.7µM
COc1ccc(OC)c(-c2nnc(NC(=O)C(C)Sc3nncn3C)s2)c1 (configuration not stated)	Sfp inh inconclusive, G9a block 31.6µM
Cc1ccc(C(C)(c2ccc(N)cc2)c2ccc(N)cc2)cc1	HP1b binding inh inconclusive, JMJD2A Tudor inh 50µM (no result: Sfp inh, BAZ2B block, L3MBTL1 inh, G9a block)
CC1S/C(=N/N=C2CCCCC2)NC1=O (configuration not stated)	BAZ2B block 50µM, JMJD2A Tudor inh inconclusive
COCC(C)NCc1cccc(OC)c1OC (configuration not stated)	HP1b binding inh inconclusive, BAZ2B block inconclusive, JMJD2A Tudor inh 1.8µM, G9a block 18µM
Cc1ccc(/C=C/C(=O)OCC(=O)NCCN2C(=O)CSC2=O)cc1	none (no result: L3MBTL1 inh)
c1ccc(Nc2nc(N3CCCC3)nc(N3CCOCC3)n2)cc1	none (no result: Sfp inh, BAZ2B block, L3MBTL1 inh, G9a block)
COc1ccc(Br)c2c1-c1nc(NC(=O)c3cccc(C)c3)sc1C2	BAZ2B block inconclusive, JMJD2A Tudor inh inconclusive, G9a block inconclusive (no result: Sfp inh, L3MBTL1 inh)
COc1ccc(NC(=O)CN(C)CC(=O)Nc2cccc(F)c2)cc1S(=O)(=O)N1CCCCC1	HP1b binding inh inconclusive, JMJD2A Tudor inh 2.8µM (no result: Sfp inh, BAZ2B block, L3MBTL1 inh, G9a block)
Cc1ccc(C(=O)c2cn(Cc3cccc(Cl)c3)c3nc(C)ccc3c2=O)cc1	none (no result: Sfp inh, L3MBTL1 inh)
COc1ccc(CNc2nc3c(-c4ccccc4)nnn3c3ccccc23)cc1	none (no result: Sfp inh, L3MBTL1 inh)
COc1ccc(C)cc1NC(=O)c1cccc(C(=O)Nc2cc(C)ccc2OC)c1	none
COc1ccc(NC(=O)Cn2c(=O)n(CCC(=O)NCCc3ccc(OC)c(OC)c3)c(=O)c3ccccc32)cc1Cl	none (no result: Sfp inh, L3MBTL1 inh)
CCCNc1ncc2c(=O)[nH][nH]c(=O)c2n1	JMJD2A Tudor inh 20µM (no result: Sfp inh, BAZ2B block, L3MBTL1 inh, G9a block)
CCN(c1ccc(NC(=O)COC(=O)c2ccc3ccccc3n2)cc1)C(C)C	HP1b binding inh 22.4µM, BAZ2B block 35.5µM, L3MBTL1 inh inconclusive, JMJD2A Tudor inh 25.1µM, G9a block inconclusive
C[C@H](CCC(=O)O)[C@H]1CC[C@H]2[C@H]3C(C[C@H](O)[C@]12C)[C@@]1(C)CC[C@@H](O)C[C@H]1C[C@H]3O (some centres not stated)	none (no result: HP1b binding inh, BAZ2B block, L3MBTL1 inh, JMJD2A Tudor inh)
